Sampled rows, rich in hits. Any-hit rate of the full collection: about 2.5%.
Pol iota inh: inhibitors of human DNA polymerase iota. 390,000 tested, 1% active. Pol iota fluorescent replication assay, 10 min. AID 588590. Q9UNA4. Potency, µM (series often up to 115 µM), inactives show at the top dose activity, negative = inhibition, most hits filed as inhibitors
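Pol iota at 10 nM preincubated 15 min with compounds at room temperature; reaction started with fluorescent substrate, 50 nM final. Fluorescence read kinetically at 0 and 10 min; buffer-only wells as negative control.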
APE1 inh: inhibitors of human APE1 endonuclease. P27695. AID 2517. 350,000 tested, 0.35% active. recombinant APE1, TAMRA/BHQ-2 abasic DNA cleavage fluorescence. Potency, µM (series often up to 65.8 µM), for inactives: at the highest dose activity change, negative = inhibition, actives largely listed as inhibitors;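 also: plate controls were vehicle for no effect and reference inhibitor for full effect; nearly all actives have a fitted effect of over 55% in size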
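Readout is kinetic fluorescence (ex 525, em 598 nm) from cleavage of 50 nM TAMRA/BHQ-2 THF abasic duplex by 0.75 nM APE1, compound added 15 min beforehand at RT.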
POLH inh: DNA polymerase eta (human) inhibition. Q9Y253. recombinant Pol eta, fluorescent DNA replication assay. Potency, µM (series often up to 114 µM), inactives show at the highest dose activity change, negative = inhibition, most hits filed as inhibitors. 390,000 tested, 1.2% active; also: % is scaled to controls: 0 for no effect and ±100 for the full control effect
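Pol eta (10 nM) was preincubated with compounds for 15 min at room temperature, after which fluorescent replication substrate (50 nM final) was added to start the reaction. Fluorescence was read kinetically at 0 and 10 min.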
L3MBTL1 inh: L3MBTL1 (human) inhibition. Q9Y468. AlphaScreen L3MBTL1–H3K9me1 peptide binding. Potency, µM (highest dose often 57.1 µM), without a hit: top-dose activity, negative = inhibition, hits mostly inhibitors. 230,000 tested, 0.66% active. AID 485360; also: % is scaled to controls: 0 for no effect and ±100 for the full control effect; nearly all actives have a fitted effect of over 60% in size
Target sequence (Q9Y468 whole entry, looked up): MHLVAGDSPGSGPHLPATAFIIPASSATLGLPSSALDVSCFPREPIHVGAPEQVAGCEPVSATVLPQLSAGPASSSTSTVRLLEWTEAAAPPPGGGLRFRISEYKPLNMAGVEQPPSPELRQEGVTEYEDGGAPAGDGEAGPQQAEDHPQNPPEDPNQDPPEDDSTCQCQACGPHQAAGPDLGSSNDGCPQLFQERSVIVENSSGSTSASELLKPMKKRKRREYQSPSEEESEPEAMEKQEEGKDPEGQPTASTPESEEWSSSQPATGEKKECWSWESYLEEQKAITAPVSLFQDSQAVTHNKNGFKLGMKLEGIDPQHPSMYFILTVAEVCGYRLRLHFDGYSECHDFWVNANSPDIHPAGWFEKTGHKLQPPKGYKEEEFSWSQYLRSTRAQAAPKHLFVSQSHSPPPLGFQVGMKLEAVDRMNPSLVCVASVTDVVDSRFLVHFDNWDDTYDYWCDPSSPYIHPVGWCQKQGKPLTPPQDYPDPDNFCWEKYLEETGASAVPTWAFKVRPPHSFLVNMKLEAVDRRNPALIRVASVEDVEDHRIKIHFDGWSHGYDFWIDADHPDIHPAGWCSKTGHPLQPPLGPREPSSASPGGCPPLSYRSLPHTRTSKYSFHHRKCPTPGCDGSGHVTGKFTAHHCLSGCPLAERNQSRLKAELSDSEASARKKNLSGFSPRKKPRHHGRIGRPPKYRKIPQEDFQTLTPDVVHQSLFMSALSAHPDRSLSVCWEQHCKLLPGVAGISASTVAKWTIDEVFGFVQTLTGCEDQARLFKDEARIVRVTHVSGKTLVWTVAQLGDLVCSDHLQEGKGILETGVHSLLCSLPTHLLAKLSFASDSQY
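Read-out is AlphaScreen signal from streptavidin donor and nickel chelate acceptor beads (10 ug/mL final each) bridging L3MBTL1 (50 nM) and biotinylated K9-monomethylated H3(1-15) peptide (75 nM), after 30 min compound exposure at room temperature.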
POLK inh: blocks human DNA polymerase kappa activity; Q9UBT6; purified Pol kappa, fluorescent DNA synthesis assay, 10 min; Potency, µM (doses to about 107 µM), for inactives: top-dose activity, negative = inhibition, actives largely listed as inhibitors; 400,000 tested, 0.53% active; also: % is scaled to controls: 0 for no effect and ±100 for the full control effect
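Readout: fluorescence, taken kinetically at 0 and 10 min. Conditions: 10 nM Pol kappa, 15 min RT compound preincubation, 50 nM substrate final. Controls: enzyme-free buffer wells.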
POLB inh: blocks human DNA polymerase beta activity; Pol beta primer extension/strand displacement, fluorescence kinetic; Potency, µM (titrated, usually from 114 µM), without a hit: at the highest dose activity change, negative = inhibition, hits mostly inhibitors; AID 485314; 340,000 tested, 1.3% active; also: % is scaled to controls: 0 for no effect and ±100 for the full control effect
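Enzyme-only controls used 10 nM Pol beta; buffer lacking enzyme served as negative control. Compound preincubated 15 min, then 50 nM substrate added; 0 and 10 min reads at room temperature.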
The depositor's hits bear a star; ? = inconclusive; . = no result given; ! = a repeat was not active; [ ] = another dose, or the depositor's remark. Calls follow the shape of the dose curve; as a rule, active = well fitted curve in the direction sought with a large enough effect; inconclusive = small, poorly fitted or top-dose-only effect, or another doubt; inactive = no such curve, though single readings can be large; an effect the other way counts as inactive or inconclusive. Potency is read from the fitted curve at half-maximal effect.

SMILES	Pol iota inh	APE1 inh	POLH inh	L3MBTL1 inh	POLK inh	POLB inh
COc1ccc(Cn2ccnc2SCC(=O)Nc2nc3ccccc3s2)cc1	-13%	.	-14%	.	-6%[60.1 µM]	?
Cc1cc2c(c(C#N)c1C)NC=NC2C (configuration not stated)	.	.	-11%	.	.	.
Cc1ccc(C(=O)N/C(=C/c2ccco2)C(=O)O)cc1	6%	0%	-10%	4%	-18%	2%
Cc1ncc(CO)c2c1Oc1nc(-c3ccc(F)cc3)nc(SCc3ccc(F)cc3Cl)c1C2	11%	.	-9%	.	-29%	50µM*
O=C(Nc1ccc(Cl)c(Cl)c1)C1CC1	.	.	.	.	2%[19.4 µM]	.
CCN(CC(=O)Nc1cc(Cl)ccc1C)C(=O)Cc1sc(C)nc1-c1ccc(F)cc1	1%	2%	-4%	-5%	-38%	.
O=C1CC(C(=O)Nc2ccc(O)c(C(=O)O)c2)C(c2ccccc2)O1 (configuration not stated)	?	-10%	50µM*	-1%	-14%	-10%
Cc1c(C)c2c(cc(C)c3c(-c4ccccc4)coc32)oc1=O	-8%	.	-13%	.	6%	19%
O=C(CSCc1ccc(Cl)cc1)Nc1ccc2c(c1)OCCO2	9%	-7%	-11%	-4%	-17%	2%
Cn1nc(-c2ccc(OCC(=O)Nc3cccc(C(F)(F)F)c3)cc2)c2ccccc2c1=O	12%	.	79µM*	.	-6%	?
Cn1c(-c2ccccc2)c(/C=N/NC(=O)c2cccnc2)c2ccccc21	21%	-6%	-18%	.	-26%	56µM*
Cc1ccc(-n2c(O)c(C=Nc3ccccc3-c3n[nH]c(=S)[nH]c3=O)c3ccccc3c2=O)c(C)c1	45µM*	16%	?	-11%	?	89µM*
O=c1cc(-c2cccc(O)c2)oc2c(O)c(O)ccc12	.	?	.	.	2.8µM*	.
CCCOc1ccc(/C=N/NC(=O)CSc2ccccn2)cc1OC	18%	?	-12%	6%	-22%	79µM*
Cc1cc(C)nc(-n2nc(C)c3c2N(Cc2ccccc2C)C(=O)CC3c2ccc(Cl)cc2)n1 (configuration not stated)	14%	.	-8%	.	-24%	?
CC(C)(C)n1ncc2c(=O)n(Cc3ccccc3CS(=O)(=O)c3ccccc3)cnc21	0%	?	.	.	2%	.
CN(C)c1ccc(N=Nc2ccccc2C(=O)OCC(=O)N(C)C2CCCCC2)cc1	-9%	1%	-18%	28µM*	0%	-12%
Cc1cccc2cc3c(nc12)SC(=NCC1CCCO1)N(Cc1ccco1)C3 (configuration not stated)	?	12%	45µM*	-6%	?	-29%
C=CCOC(=O)c1[nH]c2c(c1C)C(=O)CC(c1ccco1)C2 (configuration not stated)	?	?	25µM*	?	?	13µM*
Cc1coc2c1C(=O)C(=O)c1c-2ccc2c1CCCC2(C)C	?	-10%	89µM*	?	?	22µM*
OCC1OC(Oc2cccc3ccccc23)C(O)C(O)C1O (configuration not stated)	45%	-1%	-15%	.	1%	10%
CN(C)CCn1c(=O)n(Cc2ccco2)c(=O)c2c3c(sc21)CCCCC3	-5%[58.9 µM]	-1%	-2%	-10%	-1%	17%
Cc1cc(C(=O)Cn2c(CO)nc3ccccc32)c(C)n1C	79µM*	3%	-3%	-20%	-26%	-11%
Cc1cc(C)n2nc(SCN3C(=O)c4ccccc4C3=O)nc2n1	?	-1%	-17%	-25%	-32%	45µM*
CCc1nnc(NC(=O)CSc2nc(-c3ccccc3)cc(-c3ccc(F)cc3)c2C#N)s1	-11%	-10%	-13%	4%	-11%	15%
SMILES	Pol iota inh	APE1 inh	POLH inh	L3MBTL1 inh	POLK inh	POLB inh
Cc1ccc(Cn2cnc3c(oc4ccccc43)c2=O)cc1	14%	.	-16%	.	-1%	0%
CC(C)(C)C(=O)OCOP(=O)(OCOC(=O)C(C)(C)C)C(C)(Oc1ccc(O)cc1)P(=O)(OCOC(=O)C(C)(C)C)OCOC(=O)C(C)(C)C	.	1%	.	.	35µM*	.
Cc1oc2cc3oc(=O)c(CC(=O)N[C@H](C(=O)N[C@@H](C(=O)O)c4ccccc4)C(C)C)c(C)c3cc2c1C	79µM*	-12%	-16%	.	?	-2%
O=C(Nc1nc2c(Cl)cccc2s1)c1ccc([N+](=O)[O-])o1	31%	10%	50µM*	-5%	-13%	4%
CCn1c(/C(C#N)=C/c2ccccc2Cl)nc2ccccc21	-15%	.	-4%	.	-3%[60.1 µM]	-28%
CCCOCc1ccc(O)c2ncccc12	-4%	-4%	6%	28µM*	3%	-12%
Cc1ccccc1NC(=O)c1ccc(F)c(S(=O)(=O)N(C)C2CCCCC2)c1	-6%	.	-14%	.	-14%[60.1 µM]	6%
O=C(N/N=C/c1c[nH]c2ccccc12)c1ccc(O)c(O)c1	?	-6%	?	.	?	45µM*
Cc1ccc(C)n1-c1ccc(C(=O)NN)cc1	16µM*	-1%	-14%	11%	?	13%
Cc1ccc(-n2c(C)nnc2SCC(=O)NC2CCCC2)cc1	-10%	18%	-13%	.	4%	1%
Oc1cc(O)cc(/C=C/c2ccc(O)c(O)c2)c1	16µM*	?	18µM*!	?	79µM*	7.9µM*
CC(C)(C)NC(=O)Cc1ccc(S(=O)(=O)N2CCCC2)s1	-7%	9%	14µM*	.	-23%	35µM*
O=C(Cn1c(SCC(=O)N2CCc3ccccc3C2)nc2ccccc21)NC1CCCC1	18%	-8%	-8%	-4%	-7%	89µM*
Cc1nn(-c2ccccc2)c(OC(=O)c2cccc(Br)c2)c1S(=O)(=O)c1ccccc1	-2%	.	-10%	.	14%	9%
CC(=O)Nc1cccc(/C(C)=N/NC(=O)c2cccc(S(=O)(=O)N3CCCC3)c2)c1	.	.	-2%	.	.	.
CC(C)(C)c1ccc(C(=O)O/N=C(\N)c2ccccn2)cc1	54%	27%	-23%	.	-7%	5%
C/C(=N/NC(=O)c1cc(-c2cccc([N+](=O)[O-])c2)n[nH]1)c1cccc(O)c1	-25%	7%	-6%	4%	3%	21%
CCCC1O[C@@H]2C[C@H]3[C@@H]4CCC5=CC(=O)C=C[C@]5(C)C4[C@@H](O)C[C@]3(C)[C@]2(C(=O)CO)O1 (some centres not stated)	-5%[58.9 µM]	13%	-3%[57.1 µM]	.	.	4%[57.1 µM]
COc1ccc(Cl)cc1NC(=O)CSc1sc2c(O)cc(=O)[nH]c2c1C#N	25µM*	24%	25µM*	.	?	-14%

From PubChem
